Data taken from PubChem BioAssay AID618 (Sanford-Burnham Center for Chemical Genomics, 2007).
In all, about 87,000 compounds went through this assay and about 540 (0.62%) were called active. The rule behind the calls is not given here. Only a selection was taken, and actives are over-represented in it overall. Measured potencies and affinities stand elsewhere.

Assay: MT1-MMP gene expression reporter suppression – cell-based, luciferase reporter, luminescence (AID 618);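 note: actives suppress MT1-MMP promoter-driven transcription so potencies describe inhibitors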
Settings: MT1-MMP promoter luciferase reporter cells

outcome, inactive:
CCOc1ccc(Br)cc1/C(C)=N\NC1=NCCN1
COCCn1c(N)c(S(=O)(=O)c2cccs2)c2nc3ccccc3nc21
CCOP(=O)(c1ccccc1Cl)C1(O)CCCCC1 (centres undefined)
CCN1CCN(C(=O)c2cc3c(=O)oc4ccc(C)cc4c3s2)CC1
CCOC(=O)c1cc(-c2ccccc2)n(CC(=O)N2CCCC2)c1C
CCOC(=O)c1cc(C)n(CCc2ccccc2)c1C
COc1ccc(-c2nsc3c(N4CCN(C(=O)c5ccco5)CC4)ncnc23)cc1
Cc1nn(-c2ccccc2)c2c1C1(C(=O)N(C(C)C)c3ccccc31)C(C#N)=C(N)O2 (centres undefined)
Brc1ccc(-c2nc(-c3ccccc3)no2)o1
O=C(Nc1nccs1)c1ccc(COc2ccccc2Br)o1
CNC(=O)C1CCCN1S(=O)(=O)c1ccc(OC)cc1 (centres undefined)
COc1cccc(C(=O)Nc2ccccc2)c1
O=c1[nH]c(=O)n([C@H]2C[C@H](O)[C@@H](CO)O2)cc1C(F)(F)F
COC(=O)/C=c1/sc2nc3ccccc3n2c1=O
c1ccc(-n2nnnc2SCc2ccccn2)cc1
CCCOC(=O)c1[nH]c2c(c1C)C(=O)CC(c1ccc(OC)c(OC)c1)C2 (centres undefined)
O=C(O)c1n[nH]c2c1CCCCC2
Cc1cc(NC(=O)CCCC(=O)Nc2ccc(F)cc2)no1
COc1ccccc1Oc1ccc2c(c1)C(=O)N(c1cccc(O)c1)C2=O
CN1CCN(C2=C(Cl)C(=O)C(c3cnc(N4CCCCC4)s3)=C(Cl)C2=O)CC1
CNC(=O)Nc1ccccc1F
Cc1noc(C)c1CSc1nc2ccccc2c(=O)n1-c1ccc(Cl)cc1
O=C(NCCCc1ccccc1)c1cnc2n(c1=O)CCS2
CC(=O)Nc1ccc(N/C=C/C(=O)c2ccco2)cc1
O=C1CCCC/C1=C/Nc1ccc2c(c1)OCO2
CCOC(=O)N1CCN(C(=O)c2ccc3c(c2)sc2nc(-c4ccccc4)cn23)CC1
O=C(c1cccnc1)N1CCCc2ccccc21
COc1ccc(-c2noc(CCC(=O)O)n2)cc1
COc1ccc(-c2nnc3ccc(SCC(=O)N4CCCC4)nn23)cc1
COCc1cc(C)nc2sc(C(=O)Nc3nccs3)c(N)c12
O=C1c2ccccc2C(=O)N1CCOCCN1C(=O)c2ccccc2C1=O
CCN(CC(O)Cn1c2ccccc2c2ccccc21)S(=O)(=O)c1ccc(C)cc1 (centres undefined)
O=c1ccc2ccc(OCc3nnc(-c4ccccc4Br)o3)cc2o1
COc1ccc(-c2cn3ccc4ccccc4c3n2)cc1
CC(=O)Nc1ccc(NC(=O)C2CCCN(c3ncccn3)C2)cc1 (centres undefined)
Cc1cc(N)n(-c2nc(-c3cccnc3)nc3ccccc23)n1
C=CCOc1cccc(C2C(C(=O)c3ccco3)=C(O)C(=O)N2CCN2CCOCC2)c1 (centres undefined)
CCC/C(O)=C1\C(=O)CC(C)(C)CC1=Nc1ccccc1OC
O=C(NCCCn1ccnc1)c1noc2c1CCc1ccccc1-2
CCc1c(-c2ccccc2)nc2nc(C)c(C)nn12
COc1ccc2[nH]c3nc(SCc4nnc(-c5ccccc5)o4)nnc3c2c1
CCSc1n[nH]c2nc3c(c(=O)n12)C1(CCCC1)Cc1ccccc1-3
Cc1cc(-c2csc(N)n2)c(C)n1C
COC(=O)c1ccccc1S(=O)(=O)Nc1ccc(OC)nc1
Cc1cc(N)n2ncc(-c3ccccc3)c2n1
c1ccc(-c2nc3ccccc3o2)nc1
Cc1cccc(NC(=O)CCc2ccc(C)o2)c1
CCN(CC)CCCNC(=O)c1[nH]c(C)c(C(=O)NC2CCCCC2)c1C
COc1cccc2cc(-c3cn4ccc(C)cc4n3)c(=O)oc12
O=C(NCCCN1CCOCC1)c1ccccc1
CCCOc1ccccc1C1CC(=O)NC2=C1C(=O)CCC2 (centres undefined)
CC1CCc2nc(NC(=O)C3CC3)sc2C1 (centres undefined)
CS(=O)(=O)Nc1ccc(C(=O)Nc2ccc3c(c2)OCCO3)cc1
Cc1cc(C(=O)Nc2ccccc2)oc1C
CC(=O)CSc1nc2ccccc2s1
N#CCc1nc2n(n1)Cc1ccccc1-2
CCCCCC(=O)N(O)C1CC(=O)N(c2ccccc2)C1=O (centres undefined)
O=C(c1ccccc1-c1ccccc1)N1CCCC1
O=C(Cn1cnc2ccccc2c1=O)N1CCOCC1
CCc1c(C)nc2ncnn2c1N1CCCC(C(=O)Nc2ccc(NC(C)=O)cc2)C1 (centres undefined)
O=C(NCCCCCNC(=O)c1ccco1)c1ccco1
c1ccc(-c2ccc(-c3cn4c(n3)CCC4)cc2)cc1
Cc1c(C(=O)N2CCOCC2)sc2nc(-c3ccccc3)cn12
COc1cc(C)c(-c2cc(C(=O)O)c(C)o2)cc1C(C)C
O=C(Nc1nc2c(s1)CCCC2)c1ccc(Br)o1

outcome, active:
COc1ccc2[nH]c3c(c2c1)CCn1c-3nc2ccccc2c1=O
CCC(=O)Nc1ccc2oc(-c3cccc(C)c3)nc2c1
Cc1ccc2[nH]c(-c3ccccc3)cc(=O)c2c1
O=C(OCn1ncc(Br)c(Br)c1=O)c1c(F)cccc1F
O=S(=O)(c1ccc2c(c1)nc(COc1ccc(Cl)cc1)n2CC1CCCO1)N1CCOCC1 (centres undefined)
C=CCOc1ccc2nc(NC(=O)OC)[nH]c2c1
CC(C)CCn1c(N)c(S(=O)(=O)c2cccs2)c2nc3ccccc3nc21
Cc1nnc(SCc2cnc(-c3ccc(C(C)C)cc3)s2)n1C
CN(C)c1ccc(N/C=C/C(=O)c2ccc(F)cc2)cc1
